PHOSPHO1 block = PHOSPHO1 (human) inhibition; recombinant PHOSPHO1, absorbance phosphatase assay; inhibition, % at 13.3 µM; 290,000 tested, 1.1% active; AID 1565; in the data active = inhibition above about 60%
Target sequence (Q8TCT1 whole entry, looked up): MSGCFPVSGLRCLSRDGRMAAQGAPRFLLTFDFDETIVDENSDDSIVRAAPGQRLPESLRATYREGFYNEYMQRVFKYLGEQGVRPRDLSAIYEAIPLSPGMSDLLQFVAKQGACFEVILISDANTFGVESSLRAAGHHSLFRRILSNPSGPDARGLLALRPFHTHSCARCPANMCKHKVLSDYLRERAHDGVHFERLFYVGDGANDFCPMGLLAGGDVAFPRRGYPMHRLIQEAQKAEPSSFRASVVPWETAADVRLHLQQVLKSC
MITF act = activators of MITF-driven TRPM1 promoter activity in SK-MEL-5 cells | SK-MEL-5 TRPM1-promoter luciferase, 24 h; % of positive control, neutral wells = 0 | activation, % at 12.5 µM | 300,000 tested, 0.75% active | AID 588334;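 active = mean activation of at least 80% with every replicate also reaching 80%; inconclusive = mean reaches 80% but some replicate falls short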;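 note: 0% = neutral control wells and 100% = parthenolide positive control wells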
A3G deaminase = APOBEC3G (human) deaminase inhibition; Q9HC16; recombinant A3G, ssDNA deamination FAM/TAMRA fluorescence; inhibition, % at 20 µM; 330,000 tested, 0.28% active; AID 493012;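 active = inhibition of at least 40% at 20 µM, with no more than 30% in the related APOBEC3A deaminase screen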;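 note: plate controls were DMSO wells with A3G for no effect and wells lacking A3G enzyme for full effect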
Target sequence (Q9HC16 whole entry, looked up): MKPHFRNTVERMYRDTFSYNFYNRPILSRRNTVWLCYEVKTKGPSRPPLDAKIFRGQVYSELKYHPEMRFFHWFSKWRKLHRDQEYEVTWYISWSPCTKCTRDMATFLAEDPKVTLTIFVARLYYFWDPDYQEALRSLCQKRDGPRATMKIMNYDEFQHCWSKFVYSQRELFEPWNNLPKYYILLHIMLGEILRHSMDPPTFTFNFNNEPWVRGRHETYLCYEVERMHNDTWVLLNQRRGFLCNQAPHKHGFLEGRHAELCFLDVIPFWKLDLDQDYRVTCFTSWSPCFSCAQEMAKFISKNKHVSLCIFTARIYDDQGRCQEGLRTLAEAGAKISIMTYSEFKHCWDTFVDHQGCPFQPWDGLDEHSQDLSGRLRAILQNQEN
A3A deaminase = human APOBEC3A DNA deaminase inhibition; P31941; recombinant A3A, FAM/TAMRA ssDNA deamination fluorescence; inhibition, % at 20 µM; 330,000 tested, 0.41% active;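 active = at least 40% inhibition at 20 µM here, with at most 30% in a related deaminase screen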;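 note: plate controls were A3A with DMSO for no effect and wells lacking A3A enzyme for full effect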
Wnt act = Wnt/beta-catenin pathway activation; Wnt/beta-catenin reporter cell assay, activator, plate reader; activation, % at 9.35 µM; 300,000 tested, 1.2% active; AID 743398; in the data active = activation above about 30%, passing the limit was not always enough; inconclusive = no clear call, values can overlap the other calls;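 note: 0% = neutral control wells and 100% = positive control wells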
esBAF inh = blocks esBAF chromatin remodeling in mouse ES cells. Bmi1-luciferase knock-in reporter, 24 h; 100% = twice the neutral-well signal. reporter increase, % at 12.5 µM. 350,000 tested, 2% active; in the data active = activation above about 40%; inconclusive = no clear call, values can overlap the other calls;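 note: 0% = median of the plate's neutral control wells and 100% = double that signal; a rise in the Bmi1 reporter signal indicates esBAF inhibition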
* marks the source's active call; other numbers are inactive results; ? = inconclusive; . = no result shown. A selection: hits, their analogues and other compounds. The true share with any hit is near 3.6%.

SMILES	PHOSPHO1 block	MITF act	A3G deaminase	A3A deaminase	Wnt act	esBAF inh
Cc1ccc(N=Nc2c(C)[nH]n(C(N)=S)c2=O)cc1C	9.8	4.1	-5.2	1.1	12.7	.
CCCC#Cc1ccc2c(c1)O[C@@H](CN(C)C(=O)NC(C)C)[C@H](C)CN([C@@H](C)CO)S2(=O)=O	.	.	.	.	.	3.3
O=C(NCCc1ccc(F)cc1)Nc1ccc2c(c1)OCO2	44.0	20.0	-6.7	-0.9	48.3*	.
COc1ccc(Oc2ccc(C(F)(F)F)cc2NC(=O)c2ccc(OC)cc2)cc1	52.9	-6.3	-3.2	-3.9	-1.0	.
O=C(Nc1ccccc1)Nc1ccc2ccccc2c1	3.1	91.7*	-2.3	8.0	43.7*	.
Cc1ccc(C(=O)NC2CCC(C)CC2)s1 (stereo not drawn)	.	49.8	-6.2	-1.8	62.2*	.
c1ccc(SCc2nc(-c3ccccn3)no2)cc1	13.9	82.6*	-2.0	-4.4	.	25.6
Cc1sc2c(c1C)C(=O)NC(c1cccc(O)c1)N2 (stereo not drawn)	100.3*	.	25.3	1.5	.	.
C[C@H]1CN([C@@H](C)CO)C(=O)c2cc(NC(=O)C3CC3)ccc2O[C@@H]1CN(C)C(=O)Nc1ccccc1	.	.	.	.	.	-1.7
Clc1cccc(-c2cc3nc4c(c(N5CCN(c6cnccn6)CC5)n3n2)CCCC4)c1	1.5	46.8	-6.5	-6.5	3.4	46.7*
CCn1c(SCc2cccc(C)c2)nnc1-c1ccccc1	42.0	14.9	-4.0	-4.6	.	11.4
CCCc1cc(=O)oc2cc(OCc3ccc(C(=O)O)cc3)ccc12	.	23.4	2.5	4.0	4.7	53.1*
C#CCN1C(=O)S/C(=C\c2ccc(-c3ccc(Cl)c(C(=O)O)c3)o2)C1=O	-7.8	27.4	-4.2	12.1	31.1*	38.2
O=[N+]([O-])c1cccc(C2=NC(c3ccccc3)CO2)c1 (stereo not drawn)	-6.3	27.0	2.4	2.2	?	45.4*
Cc1[nH]n(-c2cccc(Cl)c2)c(=O)c1C=NCC(C)C	16.1	111.0*	-6.3	2.5	3.0	.
Cc1cccc(C(=O)NNC(=O)c2ccc(O)cc2)c1	18.5	.	-2.4	-2.6	3.4	4.7
C=CCOc1ccc(/C=N/Nc2ccccn2)cc1OC	30.3	?	-9.6	0.6	-1.0	64.1*
Cc1ccc(O)c(-n2nc3ccccc3n2)c1	28.1	?	-6.5	0.3	9.9	42.8*
C[C@H](O)C#Cc1ccc([C@H]2[C@H]3CN(CC4CC4)CCCCN3[C@H]2CO)cc1	.	.	.	.	.	-1.4
CCOc1ccc(CNc2ccc3c(c2)ncn3C)cc1	-10.5	36.6	-7.8	-9.0	24.7	.
C=CCn1c(COc2ccc(F)cc2)nnc1SCC(=O)NC1CC1	.	0.4	-3.9	0.4	-1.9	.
COc1ccc(OCc2cc(C(=O)N3CCCCCC3)no2)c(Cl)c1	13.7	?	-3.0	1.3	17.4	.
Cc1noc(C)c1S(=O)(=O)Nc1ccc2c(c1)C(=O)N([C@@H](C)CO)C[C@H](C)[C@@H](CN(C)C(=O)Nc1ccc(C(F)(F)F)cc1)O2	.	.	.	.	.	-3.7
CCCCNS(=O)(=O)c1ccc2nc(SCC(=O)c3ccc(C#N)cc3)[nH]c2c1	99.0*	-5.9	-6.1	-10.8	.	-1.9
N#C/C(=C\c1ccco1)c1nc2ccccc2s1	3.1	53.9	-7.8	-0.7	.	.
SMILES	PHOSPHO1 block	MITF act	A3G deaminase	A3A deaminase	Wnt act	esBAF inh
CN(C)CC(=O)N[C@H]1CC[C@@H](CCn2cc(C3CCCC3)nn2)O[C@@H]1CO	.	.	.	.	.	1.0
COCCn1nnnc1CN(CCc1ccccc1)Cc1cc2ccc(C)cc2[nH]c1=O	66.1*	13.8	-0.5	2.1	.	.
COc1cc(Cl)c(C)cc1NC(=O)COc1ccc(C)nc1[N+](=O)[O-]	.	99.2*	-3.0	-3.1	18.1	80.7*
C/C(=N\NC(=O)c1ccccc1O)C1C(=O)c2ccccc2C1=O	-1.2	13.3	1.8	1.5	.	80.5*
C[C@@H]1CN([C@@H](C)CO)C(=O)c2cc(NC(=O)c3ccncc3)ccc2O[C@@H]1CN(C)C(=O)Nc1ccc2c(c1)OCO2	.	.	.	.	.	35.1
O=C(C[C@H]1C[C@H]2c3cc(NC(=O)Nc4ccc(C(F)(F)F)cc4)ccc3O[C@H]2[C@H](CO)O1)NC1CCCCC1	.	.	.	.	.	1.0
CC(C)c1ccc(CNc2ccc([N+](=O)[O-])cn2)cc1	20.4	88.8*	-1.2	3.6	7.4	.
CO[C@H]1CN(C)C(=O)c2cc(NC(=O)Nc3ccc4c(c3)OCO4)ccc2OC[C@@H](C)NC[C@H]1C	.	.	.	.	.	50.7*
COc1ccc2nc(NC3=NCCC3)sc2c1	16.2	64.5	-4.5	0.8	57.5*	57.5*
O=C(O)c1cc(-c2ccc(/C=C3\NC(=O)N(c4ccc(Cl)cc4)C3=O)o2)ccc1Cl	-21.7	3.9	57.7	82.1	-0.5	.
O=C(NCC[C@H]1CC[C@H](NC(=O)C2CCCC2)[C@@H](CO)O1)Nc1ccc(Cl)cc1	.	.	.	.	.	25.9
CC(=O)Nc1ccc(NC(=O)N2CCOCC2)cc1	.	.	.	.	-0.7	-1.0
Cn1c(O)c(/C=N/NC(=O)c2cc3ccccc3cc2O)c2ccccc21	30.4	.	-15.0	-7.6	7.9	46.9*
C=CCC1(CC=C)CCCN1C(=O)c1cc(COc2cccc(OC)c2)on1	12.1	-6.5	-5.5	-3.5	-1.5	-2.9
CC(=O)c1c(C)[nH]c(C(=O)Nc2cccc(C)n2)c1C	32.8	60.4	-1.1	-2.1	39.0*	-6.4
Cc1n[nH]c(=S)n1-c1ccc(Cl)cc1	15.8	-7.7	18.1	0.7	-0.6	.
CCC(C)C(=O)Nc1nnc(-c2cccs2)s1 (stereo not drawn)	47.9	.	-2.2	-2.3	34.1*	?
C=CCOc1c(CNc2ccc(C(=O)O)cc2)cccc1OCC	22.4	64.7	-5.0	3.3	.	43.8*
COc1cccc(OCc2cc(C(=O)N(C)C3CCOCC3)no2)c1	27.6	11.9	-5.0	0.0	-1.0	.
Cc1cc(-c2onc(C)c2C(=O)Oc2ccc(Cl)cc2)no1	-8.5	4.7	-5.8	-1.3	-4.7	-11.2
COCCNC(=S)N1C[C@H]2CON(C)[C@H]2C[C@H]1c1ccccc1Br	.	.	.	.	-4.0	.
CN(C)S(=O)(=O)c1cccc(NC(=O)c2ccc(S(=O)(=O)N3CCCCC3)cc2)c1	.	-7.4	-8.8	10.3	-7.5	2.8
COc1ccccc1-c1nn2c(-c3ccccc3Cl)nnc2s1	-5.2	.	.	.	.	.
CNC[C@H]1Oc2ccc(NS(=O)(=O)c3ccccc3)cc2CC(=O)N([C@H](C)CO)C[C@H]1C	.	.	.	.	.	-3.8
CO[C@H]1CN(C)C(=O)c2cc(NC(=O)C3CCCC3)ccc2OC[C@@H](C)NC[C@@H]1C	.	.	.	.	.	-9.1
